# The campaign covered roughly 360,000 compounds. About 9,100 (2.5%) were called active. About 4% were inconclusive and are not listed. The sample holds actives, similar compounds and a random draw of the others, so the mix is not that of the screen. Cut-off read from the data, not from the text of the source: active = max response below about -50%; inconclusive = no clear call, values can overlap the other calls; inactive = above that.
# Biological target: D(3) dopamine receptor (Homo sapiens) (UniProt P35462)
# Assay: qHTS of D3 Dopamine Receptor Antagonist: qHTS
# Settings: D3R cells, DiscoveRx beta-arrestin luminescence, antagonist mode; stronger effect = lower value
# In short: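 Cells expressing the human receptor were seeded at 1500 cells/well, incubated overnight at 37 degrees C in 5% CO2, then exposed to library compounds with dopamine controls for 90 minutes at 37 degrees C before luminescent detection.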
# % is set by controls: 0 for no effect and ±100 for the full control effect.
# Sequence of D(3) dopamine receptor (Homo sapiens) (P35462 whole entry, looked up): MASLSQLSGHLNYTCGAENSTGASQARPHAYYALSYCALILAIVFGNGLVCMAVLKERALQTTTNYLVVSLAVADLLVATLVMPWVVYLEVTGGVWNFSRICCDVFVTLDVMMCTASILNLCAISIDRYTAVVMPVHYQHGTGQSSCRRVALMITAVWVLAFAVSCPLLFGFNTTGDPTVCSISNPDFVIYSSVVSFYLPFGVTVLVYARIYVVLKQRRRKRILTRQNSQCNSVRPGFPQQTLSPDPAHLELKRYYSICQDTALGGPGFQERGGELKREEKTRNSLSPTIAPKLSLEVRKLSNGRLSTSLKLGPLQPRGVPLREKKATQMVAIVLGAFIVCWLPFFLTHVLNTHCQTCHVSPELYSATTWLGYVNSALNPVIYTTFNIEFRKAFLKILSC
row,SMILES,"max response, negative = inhibition"
1,CCc1ccccc1N1C(=O)C2C3CC(=O)C(c4ccccc43)C2C1=O (configuration not stated),-6.94% (inactive)
2,CCC(C)CN1C(=O)CSCC1(C)C(=O)NCc1ccccc1 (configuration not stated),6.99% (inactive)
3,COC(=O)[C@]12CCCCC=C1N(Cc1ccco1)C(=O)[C@H](CC(=O)NCCCCc1ccccc1)C2,-9.24% (inactive)
4,O=C1c2ccccc2C(=O)C1C(=O)C1CC1,4.87% (inactive)
5,CC1(C(=O)NCc2ccco2)Cc2c(-c3ccc4c(c3)OCO4)ccnc2O1 (configuration not stated),5.33% (inactive)
6,CN(C)CCNc1ccc(-c2n[nH]c(=O)c3ccccc23)cc1[N+](=O)[O-],-21.7% (inactive)
7,Cc1cc(=O)[nH]c(SCC(N)=O)c1C#N,-50.3% (active)
8,O=C1CCC(C(=O)OCC(=O)Nc2ccc(OC(F)F)cc2)=NN1,12.8% (inactive)
9,COc1ccccc1CN1CCN(Cc2cc(OC)c(OC)cc2OC)CC1,-21.9% (inactive)
10,O=[N+]([O-])c1ccc(N(CCO)Cc2ccccc2)c([N+](=O)[O-])c1,5.91% (inactive)
11,CC(C)c1ccc(OCC(O)CN2CCN(c3ccccn3)CC2)cc1 (configuration not stated),-29.5% (inactive)
12,CC(C)(C)C(=O)c1c(N)[nH]c(C(=O)c2ccccc2)c1-c1ccc(F)cc1,4.8% (inactive)
13,CS(=O)(=O)c1cccc(-c2ccc3nncn3c2)c1,-15.7% (inactive)
14,CC(C)CCNc1nc(N2CCCC2)c2c(c1C#N)CCN(C)C2,-65.7% (active)
15,O=C(CSc1ncn[nH]1)Nc1ccc(Br)cc1Br,-17.2% (inactive)
16,NC1=CC(=O)C(=O)c2cccnc21,-69.1% (active)
17,OC[C@@H]1CN(Cc2ccc(F)cc2)C[C@H](n2cnc3c(NC4CCCC4)ncnc32)O1,4.42% (inactive)
18,CC(=O)c1cccc(-c2cnc3c(NC=O)cc(-c4ccc(N(C)C)cc4)cn23)c1,4.39% (inactive)
19,CC(C)Cc1ccc(-c2cc3nc(NCc4cccc(Cl)c4)ccn3n2)cc1,16.3% (inactive)
20,CC(O)C(NS(=O)(=O)c1ccc(Cl)cc1)C(=O)OCc1cc([N+](=O)[O-])cc2c1OCOC2 (configuration not stated),-82.9% (active)
21,COC(=O)[C@]12CCCCC=C1N(Cc1ccc3c(c1)OCO3)C(=O)[C@H](CC(=O)NCc1cccs1)C2,3.72% (inactive)
22,O=C(CCCn1c(=O)[nH]c2cc(Cl)ccc2c1=O)NCCN1CCN(c2ccccc2)CC1,-29.2% (inactive)

row,SMILES,"max response, negative = inhibition"
1,CC1CC(C)CN(CCOc2cccc3ccccc23)C1 (configuration not stated),-86.3% (active)
2,Cc1ccc(CC2CC(=O)N(c3ccc4c(c3)OCCO4)C2=O)cc1 (configuration not stated),23.1% (inactive)
3,CCc1ccccc1NC(=O)[C@@H]1CCC(=O)N1C1OC(=O)c2c1ccc(OC)c2OC (some centres not stated),-18.1% (inactive)
4,COc1ccc(/C=C(/NC(=O)c2ccc(C)cc2)c2nc3ccccc3[nH]2)cc1OC,-65.3% (active)
5,COc1ccc(-c2nc(CS(=O)CC(=O)NCc3ccccc3)c(C)o2)cc1OC (configuration not stated),-17% (inactive)
6,CC(C)c1cc(Cn2c3ccccc3c(=O)n2C(C)Cn2cc(C3CC3)nn2)on1 (configuration not stated),0.832% (inactive)
7,COc1ccc(C2OC(CCc3ccccc3)Cc3[nH]c(=S)[nH]c(=O)c32)cc1 (configuration not stated),0% (inactive)
8,CCN(CC)CCC(c1cc(OC)c(OC)c(OC)c1)c1c(OC)cc(OC)c2c(-c3ccccc3)cc(=O)oc12 (configuration not stated),15.7% (inactive)
9,O=C(NCCCN1CCN(c2ccc(F)cc2)CC1)Nc1ccc([N+](=O)[O-])cc1,-118% (active)
10,COCCNCCOCCOc1cccc(OC)c1,6.73% (inactive)
11,CCC(=O)c1ccc(OCC(O)CN2CC(C)OC(C)C2)cc1 (configuration not stated),-54.2% (active)
12,CC(C)CNC(=O)COC(=O)/C=C/c1ccccc1[N+](=O)[O-],-8.96% (inactive)
13,CCNC(=O)C1(C)CCN(Cc2ccc(C(=O)OCC)o2)C1 (configuration not stated),-10.7% (inactive)
14,CCOC(=O)C1CCCN(C(=O)/C=C/c2ccc(OC)cc2)C1 (configuration not stated),-24.9% (inactive)
15,Nc1cc(C(=O)N2CCN(c3ccccc3Cl)CC2)ccc1N1CC2CC(C1)c1cccc(=O)n1C2 (configuration not stated),27.4% (inactive)
16,NC(c1ccccc1)c1csc(NC(=O)Nc2cccc(C(F)(F)F)c2)n1 (configuration not stated),18.1% (inactive)
17,COc1ccc2[nH]cc(CCN3C(=O)c4ccc(C(=O)O)cc4C3=O)c2c1,11.7% (inactive)
18,COc1cccc(OCC(=O)NNC(=O)c2cnccn2)c1,-0.611% (inactive)
19,CC1=C(C(=O)N2CCOCC2)CC(CC(=O)NCCN2CCOCC2)C(=O)N1CCC1=CCCCC1 (configuration not stated),35.9% (inactive)
20,CC(NC(=S)Nc1ccccc1)C1COc2ccccc2O1 (configuration not stated),1.63% (inactive)
21,Cc1ccc(C(=O)N/C(=C/c2ccc(-c3cccc([N+](=O)[O-])c3)o2)C(=O)NCCCN(C)C)cc1,10.3% (inactive)
22,O=C(OC1CC2CC1[C@H]1CCCCN1C2=O)N1CCOCC1 (some centres not stated),3.81% (inactive)

row,SMILES,"max response, negative = inhibition"
1,CSc1ncnc2c1ncn2CCCNCC(C)c1ccccc1 (configuration not stated),1.7% (inactive)
2,Cn1c(Cc2cccc3ccccc23)nnc1SCC(=O)N1CCN(c2cccc(Cl)c2)CC1,0% (inactive)
3,Nc1nc(CSc2nnnn2-c2ccccc2)nc(Nc2ccccc2)n1,16% (inactive)
4,COc1cc(CCN=Cc2ccccc2O)c([N+](=O)[O-])cc1OC,2.41% (inactive)
5,O=C(NNC(=O)c1ccccc1O)c1ccccc1O,5.67% (inactive)
6,Cc1cccc(C(=O)NC2CCN(CC(=O)Nc3cccc(Cl)c3)CC2)c1,-13.9% (inactive)
7,CC(=O)NN=C(C)c1ccc(NC(=O)C2CC2)cc1,3.77% (inactive)
8,COc1ccccc1NC(=O)[C@H](COCc1ccccc1)NC(=O)OC(C)(C)C,13.5% (inactive)
9,O=C(N/N=C/c1ccoc1)c1ccc(Cl)cc1Cl,9.92% (inactive)
10,OCCC#Cc1ccc(N2C(c3ccsc3)=Cc3ccc(F)cc3C2c2c[nH]c3ccccc23)cc1 (configuration not stated),-3.75% (inactive)
11,Cc1ccc(CS(=O)(=O)c2ncc(Cl)c(C(=O)Nc3nnc(C)s3)n2)cc1,-73.5% (active)
12,Cc1cc(OCCN2CCCC2)ccc1C(C)C,0% (inactive)
13,COc1ccc(CN2CCC(C)(Oc3cccc(F)c3)C2)c2ccccc12 (configuration not stated),-6.36% (inactive)
14,Cc1cc(C)nc(S/C=C/C(=O)c2ccccc2)n1,-62.5% (active)
15,CCOC1=C2[C@H]([C@H]3C(=O)N(c4ccccc4)C(=O)[C@H]3C1)[C@@H](c1ccccc1)N(S(=O)(=O)c1ccc(C)cc1)[C@H]2c1ccccc1,0.0406% (inactive)
16,CCc1cc(-c2nnn(CCC3COCCO3)c2CC)ccc1-c1cn(Cc2ccc3ccccc3c2)nn1 (configuration not stated),-10.8% (inactive)
17,Cc1ccc(Cn2cc(CN3CC(N4CCN(C)CC4)CS3(=O)=O)nn2)cc1 (configuration not stated),-6.65% (inactive)
18,O=C(CO/N=C/c1ccccc1O)NNC(=O)c1ccccc1Cl,-53.5% (active)
19,Cc1ccc2[nH]cc(CCNC(=O)C3CCCCC3)c2c1,11.6% (inactive)
20,Cc1ccccc1S(=O)(=O)NC(=O)C1(C)CCN1C(=O)Cc1ccc(Cl)cc1Cl (configuration not stated),-7.52% (inactive)
21,NC(c1csc(NC(=O)Nc2cccc(C(F)(F)F)c2)n1)C1CCCCC1 (configuration not stated),13.3% (inactive)
22,Cc1ccc2c(c1)C1CN(C)CCC1N2S(=O)(=O)c1ccc(Oc2ccc([N+](=O)[O-])cc2)cc1 (configuration not stated),-68.7% (active)

row,SMILES,"max response, negative = inhibition"
1,O=C(O)C1=C(C(=O)O)C2CCC1C2,-3.55% (inactive)
2,COC(=O)[C@]12CCCCC=C1N(CCC1=CCCCC1)C(=O)[C@H](CC(=O)NCC1CCCCC1)C2,25.3% (inactive)
3,CCOC(=O)N1C(=O)C[C@](Sc2ccc(C)cc2)(C(=O)OC)[C@H]1c1ccccc1,28.6% (inactive)
4,Cc1ccc(N=Cc2c(O)n(-c3nccs3)c(=O)c3ccccc23)c(C)c1,7.33% (inactive)
5,Cc1ccccc1Cn1c(C)c(C(=O)NCc2cccc(C(F)(F)F)c2)sc1=O,-29.9% (inactive)
6,CCCC(NS(=O)(=O)c1ccc(OC)cc1)C(=O)O (configuration not stated),-4.83% (inactive)
7,Cc1cc(C)n2c(NCc3ccccc3)c(CC(C)C)nc2n1,5.03% (inactive)
8,CC1=C(C(=O)N2CCOCC2)CC(CC(=O)NCC2CCCCC2)C(=O)N1Cc1ccc(F)cc1 (configuration not stated),-11.1% (inactive)
9,Cc1cc(Cl)ccc1C(=O)C1CCCN(C(=O)c2ccc3c(c2)OCO3)C1 (configuration not stated),-7.01% (inactive)
10,COc1ccc(OC)c(NC(=O)CC(Cc2ccccc2OC)C(=O)O)c1 (configuration not stated),2.31% (inactive)
11,Cc1cc(C=O)c(C)n1-c1ccc(NC2CCCCC2)c([N+](=O)[O-])c1,-55.1% (active)
12,O=C1NC[C@H](CCCCN2CCN(CCc3ccccc3)C(=O)C2=O)N(CC2CCCCC2)C1=O,2.55% (inactive)
13,COc1ccc(C2C(C#N)=C(N)Oc3n[nH]c(C)c32)cc1CN1CCN(c2ccc(F)cc2)CC1 (configuration not stated),-95% (active)
14,OCCC1CN(Cc2cccc(O)c2)CCN1CCc1ccccc1 (configuration not stated),-52.7% (active)
15,O=C1NC[C@H](CCCCN2C[C@H](Cc3ccccc3)N(Cc3ccccc3)C(=O)C2=O)N(CCc2ccc(O)cc2)C1=O,2.36% (inactive)
16,COc1ccc(S(=O)(=O)N2CCC(C(=O)NCCC(=O)NCCc3cccc(F)c3)CC2)cc1,9.47% (inactive)
17,COc1cc(OC)c(C(=O)NCc2ccc3c(c2)OCO3)cc1OC,-7.32% (inactive)
18,O=S1(=O)CC(N2CCN(CCO)CC2)CN1Cc1cn(Cc2cccc(Cl)c2)nn1 (configuration not stated),-8.85% (inactive)
19,Cc1c(C(=O)NCc2ccc(C#N)cc2)sc(=O)n1Cc1ccc(C(=O)N(C)C)cc1,16.1% (inactive)
20,COc1ccc2c(c1OC)C(=O)OC2Nc1nc(-c2ccccc2)cs1 (configuration not stated),-73.2% (active)
21,COc1ccc(OCC(=O)N2CCN(C(=O)c3cccs3)CC2)cc1,5.1% (inactive)
